PrPC TRFRET – inhibitors of human cell surface prion protein PrPC, primary screen, cell-based, TR-FRET; inhibition, % at 13.8 µM; TR-FRET read-out; Major prion protein (Homo sapiens), P04156; 370,000 tested, 0.43% active; in the data active = inhibition above about 24%; also: 0% = median of the test wells and 100% = reference compound wells
FBA Mtb inh – Mtb FBA enzyme inhibitors, primary screen, biochemical, fluorescence, strain H37Rv; Fructose-bisphosphate aldolase (Mycobacterium tuberculosis (strain ATCC 25618 / H37Rv)), …; purified M. tuberculosis FBA, fluorescence read-out; inhibition, % at 1 µM; 360,000 tested, 2.3% active; AID 588726, 2011; in the data active = inhibition above about 27%;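 also: 0% = vehicle and 100% = reference inhibitor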
TcdB inh – TcdB glycohydrolase inhibitors, primary screen, biochemical, single point, plate reader | 350,000 tested, 0.24% active | TcdB glycohydrolase enzymatic assay | Toxin B (Clostridioides difficile), P18177 | inhibition, % at 9.99 µM; in the data active = inhibition above about 10%
Yp Topo-I inh – Yersinia pestis topoisomerase I inhibitors, primary screen, biochemical, cleavage product accumulation, plate reader, single point. DNA topoisomerase I (Yersinia pestis CO92). Y. pestis Topo-I cleavage product accumulation. activity, % at 10 µM. 360,000 tested, 0.064% active. AID 504884, 2011; in the data active = activity above about 50%, passing the limit was not always enough
GDH-TPI counter – GDH-TPI coupling enzyme inhibitors, primary screen, artefact control for M. tuberculosis FBA inhibitor project, biochemical, absorbance, full deck; GDH-TPI coupled enzyme counterscreen, NADH absorbance; inhibition, % at 4.8 µM; 360,000 tested, 1.2% active; in the data active = inhibition above about 30%;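 also: 0% = DMSO wells and 100% = wells lacking the enzyme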
An asterisk follows results filed as active; u = inconclusive; x = not tested or not shown; + = active, no number. This is a sample that favours compounds with a hit; in the whole collection about 3.2% have one here.

SMILES	PrPC TRFRET	FBA Mtb inh	TcdB inh	Yp Topo-I inh	GDH-TPI counter
CCCn1c(N)c(C(=O)COC(=O)c2cccc(S(=O)(=O)N3CCOCC3)c2)c(=O)[nH]c1=O	-6.5	-2.3	13.4*	5.0	-1.0
COc1ccc(NC(=O)N(C)C[C@H]2OCCCC[C@@H](C)Oc3ccc(NC(=O)CCC(F)(F)F)cc3C(=O)N([C@H](C)CO)C[C@H]2C)cc1	x	x	-0.6	x	x
CCOC(=O)N1CCN(C(=O)c2ccc3c(c2)N(Cc2ccc(F)cc2)CCS3)CC1	8.1	12.4	5.2	28.2	16.8
O=[N+]([O-])c1ccc(N2N=C(c3ccco3)CC2c2ccccc2)cc1 (stereo unspecified)	-2.9	-17.3	x	4.3	10.2
O=C(N/N=C1\CCS(=O)(=O)c2ccc(F)cc21)c1ccc(O)cc1	-5.1	0.7	0.1	6.4	45.6*
O=C(COc1ccccc1)N/N=C/c1sc(=O)n(Cc2cccc(C(=O)O)c2)c1Cl	-6.1	-2.6	-1.3	2.7	23.2
COc1ccccc1CCC(=O)Nc1ccc2c(c1)c(=O)n(C)n2C	-6.2	189.2*	0.6	8.8	8.0
CO[C@H](CN(C)S(=O)(=O)c1cccc(Cl)c1)[C@@H](C)CN([C@H](C)CO)S(=O)(=O)c1cccc(Cl)c1	x	x	-18.0	x	x
CCNC(=O)/C(C#N)=C/c1c(N2CCCCCC2)nc2ccccn2c1=O	-8.2	135.2*	1.1	5.6	18.9
CC(=O)/C(=N/Nc1ccccc1)Sc1nnc(CCc2ccccc2)n1-c1ccccc1	-1.1	2.9	2.2	25.3	31.7*
CCn1c(NC(=O)c2ccc(COc3ccc(C)cc3[N+](=O)[O-])o2)nc2ccccc21	1.0	0.9	x	0.2	31.8*
CCOC(=O)c1sc(NC(=O)C2CCCCC2)nc1C	4.0	0.6	2.5	0.5	-3.2
Cc1c(CC(=O)NCCCO)c(=O)oc2cc3c(cc12)CCC(C)(C)O3	3.0	182.8*	0.5	-5.1	22.0
C[C@H](CO)N1C[C@H](C)[C@@H](CN(C)S(=O)(=O)c2cn(C)cn2)Oc2ncc(/C=C/c3ccccc3)cc2C1=O	x	x	0.4	x	x
O=C(NNC(=O)c1cc(F)c(F)cc1Cl)c1ccc(NS(=O)(=O)c2cccs2)cc1	8.0	0.7	0.4	-4.9	4.4
CCc1ccc(Nc2cnn(C34CC5CC(CC(CC(=O)O)(C5)C3)C4)c(=O)c2Cl)cc1	8.3	3.1	0.9	-14.6	15.8
COc1cccc(C(=O)C2CCCN(Cc3ccc4nsnc4c3)C2)c1 (stereo unspecified)	1.8	-1.3	0.7	17.7	1.6
CCOc1ccc(/C=N/Nc2cc(C)nc(N3CCOCC3)n2)cc1	-2.4	1.1	0.9	-4.6	13.7
O=C(O)c1cccc(Cn2c(Cl)c(/C=N/NC(=O)c3ccc(O)cc3)sc2=O)c1	-14.2	-4.9	-0.8	-6.0	34.4*
Fc1ccc(COc2ccc(C(=S)N3CCCC3)cc2)cc1	0.2	0.0	1.0	16.3	-1.5
Cc1cc2n(c(=O)c1C#N)CCCN2c1ccccc1	0.1	4.2	1.0	-2.8	58.2*
COc1cccc(-c2cc(-c3cccnc3)nc(N)c2C#N)c1	-10.8	127.4*	-0.4	7.5	12.4
CCOc1ccc(-c2c(C(=O)N/N=C/c3ccc(C)s3)nnn2-c2nonc2N)cc1	x	-0.5	x	u	37.0*
O=C(NCCN1C(=O)S/C(=C\c2ccccc2F)C1=O)C1=COCCO1	-2.6	3.0	1.4	-0.6	42.0*
Cc1cc2c(C)cc(=O)oc2c2c1NCCC2	-9.7	+	1.9	1.0	1.9
SMILES	PrPC TRFRET	FBA Mtb inh	TcdB inh	Yp Topo-I inh	GDH-TPI counter
CCOC(=O)c1sc(=S)n(CC)c1NC(=O)C1CC1	-4.2	1.9	x	-2.3	35.1*
COCC#Cc1cnc2c(c1)C(=O)N([C@@H](C)CO)C[C@H](C)[C@@H](CN(C)C(=O)c1ccc(F)cc1)O2	x	x	-1.7	x	x
O=C(NCC1CCCO1)c1cc(-c2ccncc2)nc2ccccc12 (stereo unspecified)	-5.8	1.0	2.2	-0.7	-1.4
COc1cccc(-c2nnc(NC(=O)c3ccco3)s2)c1	2.0	7.0	0.8	5.4	41.2*
COc1ccc(C2CC(c3cccs3)=NN2C(=O)CN2CCCCC2)cc1 (stereo unspecified)	-9.4	5.5	0.2	8.0	12.0
CCCN(CC(=O)Nc1ccccc1C)C(=O)/C=C/c1ccc(OCC)c(OC)c1	2.9	12.8	2.1	0.4	34.0*
CCCNC(=O)N1CC(=O)N2[C@H](C1)[C@@H](c1ccc(-c3cccc(C)c3)cc1)[C@@H]2CO	x	x	-11.6	x	x
COC(=O)c1ccccc1NC(=O)Cn1c(CCC(=O)O)ccc1-c1cccs1	-4.1	2.2	x	6.9	4.0
COc1ccccc1C(=O)Nc1nc2cc3c(cc2s1)OCCO3	x	8.9	x	18.7	3.9
O=[N+]([O-])c1c(Nc2ccccc2O)ccc2nonc12	-47.6	-6.6	12.7*	-3.2	5.5
COCCn1c(=NC(=O)CSCC(=O)NC2CCCCC2)sc2cc(OC)ccc21	0.7	-2.2	x	2.2	42.4*
COc1cccc(-c2ccc([C@@H]3[C@H](CO)N4CCCCN(CC5CC5)C[C@@H]34)cc2)c1	x	x	0.5	x	x
C[C@H]1CN([C@@H](C)CO)C(=O)c2cc(-c3ccccc3)cnc2O[C@H]1CN(C)C(=O)NC1CCCC1	x	x	0.9	x	x
COc1ccc(-c2cc(-c3ccc(O)cc3)nc(N)c2C#N)cc1	-9.4	48.7*	0.8	-9.2	3.5
O=C(CN1C(=O)NC2(CCCC2)C1=O)Oc1ccc2ccc(=O)oc2c1	-0.4	x	2.1	-12.2	26.5
COc1ccccc1CNc1nc(NCc2ccccc2OC)c2sccc2n1	15.6	4.5	1.2	-4.0	9.7
O=C(Cc1ccc(Br)cc1)c1ccc(O)cc1O	7.8	-3.6	x	-12.4	41.0*
C/C(=N\NC(=O)c1ccc(N2CCCC2=O)cc1)c1ccc(O)cc1O	3.7	3.0	0.3	-2.0	33.2*
O=C(/C=C/c1cccs1)Nc1cccnc1	-3.2	-3.2	1.5	8.7	32.3*
Cc1cc(=O)oc2cc3c(cc12)OCCN3	-6.7	+	x	-8.3	18.2
O=C(/C=C/c1cccs1)Nc1nncs1	-16.5	-6.1	0.9	3.0	69.6*
Cc1ccc(C2=NS(=O)(=O)N(C)C(C(=O)NCc3cccs3)=C2)cc1	-5.6	0.6	19.0*	7.0	23.3
Cc1cccc(N=Cc2c(O)n(C)c(=O)n(C)c2=O)c1	1.5	-2.1	3.4	1.6	35.8*
COc1cc2oc3cc(C#Cc4ccc(N)cc4)ccc3c(=O)c2cc1OC	5.3	11.0	1.2	-4.6	21.1
C[C@@H]1CN([C@H](C)CO)C(=O)c2cc(NC(=O)CCC(F)(F)F)ccc2O[C@@H](C)CCCCO[C@@H]1CN(C)S(C)(=O)=O	x	x	0.1	x	x
O=c1sc(/C=N/Nc2ccccc2)c(Cl)n1Cc1ccccc1	0.5	-0.8	1.1	-14.7	86.2*
Cc1noc(C)c1NC(=O)Nc1ccc2c(c1)C(=O)N([C@@H](C)CO)C[C@H](C)[C@@H](CN(C)S(=O)(=O)c1c(C)noc1C)OCCCC[C@@H](C)O2	x	x	1.2	x	x

Source: PubChem
